Compound activity deposited in PubChem by National Center for Advancing Translational Sciences (NCATS).
PNC assembly inh = perinucleolar compartment assembly inhibition; 140,000 compounds, 3.1% hits; activity change (PNC), negative = inhibition, % at 10 µM; AID 2417; PC3M PTB-GFP, PNC prevalence imaging, 16 h; active compounds read low;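 active = readout at or below -70, meaning at least 70% loss of cells showing the perinucleolar compartment, a nuclear body marking cancer cells; inconclusive = readout between -30 and a set limit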;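 also: plate controls were DMSO wells for no effect and camptothecin positive control wells for full effect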
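Read-out is percentage of cells bearing a perinucleolar compartment, from automated 20x imaging of fixed, Hoechst-stained PC3M PTB-GFP cells. Cells were seeded 4 h, then exposed 16 h to compound (23 nl of library stock) in duplicate plates.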
ALDH1A1 inh = blocks purified human ALDH1A1 activity; P00352; Purified ALDH1A1, NADH fluorescence, propionaldehyde substrate; Potency, µM (series often up to 75.3 µM), for inactives: at the highest dose activity, negative = inhibition, most hits filed as inhibitors; 220,000 compounds, 7.3% hits; AID 1030;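 also: potency is read from the fitted curve at half-maximal effect; plate controls were no enzyme wells and a reference inhibitor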
Target sequence (P00352 whole entry, looked up): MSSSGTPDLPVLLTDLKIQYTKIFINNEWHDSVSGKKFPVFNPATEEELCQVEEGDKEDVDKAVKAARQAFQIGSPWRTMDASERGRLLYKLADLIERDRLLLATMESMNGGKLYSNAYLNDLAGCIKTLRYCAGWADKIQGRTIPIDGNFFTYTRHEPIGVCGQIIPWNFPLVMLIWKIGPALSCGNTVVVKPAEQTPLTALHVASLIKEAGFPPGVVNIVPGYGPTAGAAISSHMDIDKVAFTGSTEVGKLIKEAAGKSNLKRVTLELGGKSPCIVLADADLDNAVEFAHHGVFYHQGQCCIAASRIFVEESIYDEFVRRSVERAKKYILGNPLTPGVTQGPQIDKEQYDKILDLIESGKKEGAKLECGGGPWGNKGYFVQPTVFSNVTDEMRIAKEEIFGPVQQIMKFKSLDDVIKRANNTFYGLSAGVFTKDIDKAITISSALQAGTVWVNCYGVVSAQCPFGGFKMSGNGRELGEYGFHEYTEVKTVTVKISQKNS
Lamin A splicing = changes lamin A minigene splicing in HeLa cells; Potency, µM (doses to about 46.1 µM), for inactives: at the top dose ratio change, negative = inhibition, most hits filed as inhibitors; 200,000 compounds, 0.01% hits; HeLa LMNA splicing GFP/RFP minigene ratio, 48 h; active = well fitted inhibition curve with a large enough effect in the signal ratio, with a control signal flat, not every such curve was filed as active; inconclusive = small, poorly fitted or top-dose-only effect, or effect the other way, or a change in a side signal; the % refers to the signal ratio; also: potency is read from the fitted curve at half-maximal effect
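S3 HeLa stable clones carrying a lamin A-EGFP splicing minigene plus DsRed2 were seeded at 600 cells/well in Opti-MEM with 2% FBS, pin-dosed and incubated 48 h at 37°C. Acumen cytometry (488 nm) gave the GFP/RFP total-intensity ratio.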
KinaseGlo FLuc = blocks Kinase-Glo luciferase, a counter-screen artifact. Potency, µM (doses to about 38.3 µM), without a hit: at the highest dose activity change, negative = inhibition, actives largely listed as inhibitors. Kinase-Glo luciferase, ATP luminescence, 8 min. 200,000 compounds, 0.28% hits; active = well fitted inhibition curve with a large enough effect; inconclusive = small, poorly fitted or top-dose-only effect; also: potency is read from the fitted curve at half-maximal effect; nearly all actives have a fitted effect of over 60% in size
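Kinase-Glo luciferase light output from ATP and luciferin was measured with 10 uM ATP, within the enzyme's linear range. Buffer: 50 mM imidazole pH 7.2, 50 mM KCl, 7 mM MgCl2, 0.01% Tween 20, 0.05% BSA; luminescence read after 8 min at ambient temperature.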
HPGD block = inhibitors of human 15-hydroxyprostaglandin dehydrogenase (HPGD); AID 894; Potency, µM, for inactives: top-dose activity change, negative = inhibition, most hits filed as inhibitors; purified HPGD, NADH fluorescence kinetic, PGE2 substrate; 150,000 compounds, 4.3% hits; also: potency is read from the fitted curve at half-maximal effect
Target sequence (P15428 whole entry, looked up): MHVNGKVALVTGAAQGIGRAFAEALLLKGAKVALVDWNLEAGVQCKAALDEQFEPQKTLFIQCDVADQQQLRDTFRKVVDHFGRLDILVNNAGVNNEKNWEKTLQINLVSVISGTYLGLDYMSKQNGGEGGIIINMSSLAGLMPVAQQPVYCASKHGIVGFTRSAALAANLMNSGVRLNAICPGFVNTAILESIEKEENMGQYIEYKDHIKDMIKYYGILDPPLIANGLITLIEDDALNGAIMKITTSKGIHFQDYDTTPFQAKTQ
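NADH formation kinetics: reaction with 30 uM PGE2 and 1 mM NAD+ (final), 20 nM enzyme, Tris-HCl pH 8 with Tween 20, after 15 min compound preincubation at room temperature. Fluorescence change, last versus first of five reads.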
The depositor's hits bear a star; ? = inconclusive; / = not tested or not shown; [ ] = remark or other dose. Shown are actives, neighbours in structure and some others; about 10% of the full set was active somewhere. Unless noted, calls follow the shape of the dose curve; as a rule, active = well fitted inhibition curve with a large enough effect (not every such curve was filed as active); inconclusive = small, poorly fitted or top-dose-only effect, or another doubt; inactive = no such curve, though single readings can be large or run the other way. Unless noted, % is scaled to controls: 0 for no effect and ±100 for the full control effect.

SMILES	PNC assembly inh	ALDH1A1 inh	Lamin A splicing	KinaseGlo FLuc	HPGD block
COc1cccc(NC(=O)C2CC(=O)N(C)C(=Nc3cccc(F)c3)S2)c1 (stereo not drawn)	6.6	?	?	5.0%	-12.6%
CCOC(=O)N1CCN(C(=O)c2ccc(CS(=O)(=O)c3ccccc3OC)o2)CC1	-26.6	-5.7%	13.3%	2.0%	-12.9%
O=C(NC1CCCC1)C1CCN(c2nccs2)CC1	-6.4	1.2%	-12.4%	-1.9%	14.1µM*
Cc1cc(C)c(S(=O)(=O)NCC2CCC(C(=O)NCCCN3CCOCC3)CC2)c(C)c1 (stereo not drawn)	-9.7	4.7%	2.0%	13.2%	-0.8%
Cc1cc2cc(CNC(=O)Nc3cccc(Cl)c3)ccc2n1C	-26.4	22.4µM*	-12.9%	-7.0%	-13.1%
Cc1ccc(N=Cc2cc(Cc3ccccc3Cl)cc([N+](=O)[O-])c2O)c(O)c1	/	11.2µM*	/	-9.4%	/
Cc1nnc(SCc2nc3sc4c(c3c(=O)[nH]2)CCCC4)n(N)c1=O	/	22.4µM*	?	/	/
O=C(CCl)c1ccc2[nH]c(=O)oc2c1	/	0.282µM*	-3.7%[46 µM]	/	/
CC1=CCC2C(=O)N(c3cc(C)on3)C(=O)C2C1 (stereo not drawn)	?	-3.3%	6.8%	1.9%	-11.4%
COc1cc([N+](=O)[O-])ccc1NC(=O)Cn1ccsc1=N	/	8.91µM*	/	/	/
CC(C)(c1ccccc1)c1ccc(OCCn2cnc3ccccc3c2=O)cc1	-3.3	-6.5%	?	-4.0%	-19.1%
O=c1cc(CO)oc(C(Nc2ccccn2)c2ccsc2)c1O (stereo not drawn)	-25.8	?	-8.9%	-0.1%	?
CCOc1cc(/C=N/O)cc(Br)c1OCC(=O)NCc1ccccc1	-19.9	?	?	2.0%	17.8µM*
Cc1nc(SCC(=O)c2ccc(F)cc2)n[nH]1	?	4.47µM*	?	-1.4%	10µM*
Cc1nc2c(c(SCC(=O)Nc3ccccc3C(F)(F)F)n1)CCC2	/	/	2.8%[46 µM]	/	/
Cc1ccc(Cn2nnc3c(=O)n(CC(=O)NCc4ccco4)cnc32)cc1	-12.4	-2.5%	-27.3%	-7.2%	?
Cc1ccc(C)c2c3c([nH]c12)-c1nonc1CC3	10.8	22.4µM*	-12.4%	2.5%	-22.0%
O=c1cc(O)c2c(=O)n(C3CCCCC3)c3ccccc3c2o1	15.6	-9.1%	6.0%	9.9%	-10.2%
COc1ccc(NC2CC(=O)N(c3cccc(C)c3)C2=O)cc1 (stereo not drawn)	-14.8	?	3.4%	1.8%	-4.4%
COC(=O)c1sccc1NC(=O)c1ccncc1	21.3	-3.7%	8.5%	-2.2%	-17.7%
CNC(=S)Nc1ccc(C)cc1	31.8	9.1%	-5.8%	-3.2%	-3.2%
O=c1c2ccccc2cnn1CCOc1ccccc1	-23.0	-10.5%	2.6%	8.91µM*	-14.5%
Cc1cccc(N2C(=O)CC(Sc3ccccc3C(=O)O)C2=O)c1 (stereo not drawn)	-13.8	5.01µM*	-9.7%	-0.3%	-11.7%
Cc1ccccc1NC(=O)C(Cc1ccccc1)N1Cc2ccccc2C1=O (stereo not drawn)	/	/	5.6%[46 µM]	/	/
Cc1cnc(C(=O)Nc2ccc(C(=O)N(C)C3CCCCC3)cc2)cn1	-21.0	9.2%	3.0%	0.6%	12.6µM*
SMILES	PNC assembly inh	ALDH1A1 inh	Lamin A splicing	KinaseGlo FLuc	HPGD block
O=c1c(-c2ccc(Cl)cc2)nc2cnc(N3CCNCC3)nc2n1Cc1ccc(F)cc1	/	?	/	-0.8%	?
CCCNS(=O)(=O)c1ccc(CCC(=O)NCc2ccco2)cc1	4.1	2.24µM*	6.3%	2.9%	-12.8%
O=C(CSc1ccccn1)c1ccc(F)cc1	?	?	10.1%	-17.3%	25.1µM*
O=C(C1CCCO1)N1CCN(Cc2nc3ccccc3c(=O)[nH]2)CC1 (stereo not drawn)	-135.3*	?	6.6%	-2.7%	-10.6%
CC(C)NC(=O)NC(=O)COC(=O)c1ccccc1F	-115.2*	10.4%	-0.4%	/	/
Cc1ccccc1OC(C)C(=O)NC1CCCC1 (stereo not drawn)	-12.4	-3.1%	5.7%	1.4%	12.6µM*
O=C(CS(=O)(=O)c1cccc2nsnc12)Nc1ccc(F)cc1	/	/	-6.5%[46 µM]	/	/
Cc1ccc(S(=O)(=O)N(C)Cc2ccc(C(=O)N/N=C/c3ccc(OC(F)F)cc3)cc2)cc1	-18.4	?	-6.0%	0.5%	-8.4%
COCCNC(=O)c1ccc(CS(=O)(=O)c2ccc(C)cc2)o1	-18.5	5.6%	5.2%	-0.2%	-5.3%
Cc1ccc(S(=O)(=O)N2CCN(C(=O)c3cc(=O)[nH]c4ccccc34)CC2)c(C)c1	0.5	?	-13.4%	-0.2%	-26.8%
CC(=O)c1cccc(S(=O)(=O)NCC(c2ccco2)N2CCCCC2)c1 (stereo not drawn)	34.2	11.2µM*	-1.7%	2.9%	-16.7%
Cc1cccc(N2CCN(CC(O)COCc3cccs3)CC2)c1C (stereo not drawn)	-115.2*	-10.0%	-17.5%	/	/
Cc1ccc(-n2c(C)cc3c2CC(C)(C)CC3=O)cc1C	-85.2*	?	3.7%	-1.7%	-4.3%
COc1cc2ncc3c(-c4ccc(C)cc4)nn(-c4ccc(F)cc4F)c3c2cc1OC	/	/	3.4%[46 µM]	/	/
CCOc1ccc(CNC(=O)CN2C(=O)C3CCCCN3c3ccc(C(=O)N4CCCC4)cc32)cc1 (stereo not drawn)	/	/	4.2%[46 µM]	/	/
COC(=O)[C@H](C)NC(=O)C/C=C\[C@@H](C)[C@H]1C=C[C@H](O)[C@@H](CO)O1	/	-9.3%[13.5 µM]	/	/	/
O=C(CSc1nc2ccccc2[nH]1)N/N=C/C=C/c1ccccc1[N+](=O)[O-]	-28.2	4.47µM*	-11.2%	2.7%	-10.4%
CCOC(=O)c1cccc(NC(=O)c2sc3nc[nH]c(=O)c3c2C)c1	/	/	15.6%[46 µM]	/	/
Nc1cc2nsnc2cc1Br	34.5	7.94µM*	16.7%	-1.2%	-16.0%
COc1ccc(OC)c(C2C(C(=O)Nc3ccc(F)cc3)=C(C)Nc3nc(CCCO)nn32)c1 (stereo not drawn)	-4.8	-6.5%	-11.8%	-2.4%	-0.9%
Cc1ccccc1OCC1Cn2c(nc3c2c(=O)[nH]c(=O)n3C)O1 (stereo not drawn)	21.6	-19.2%	-2.7%	-0.7%	-5.5%
O=C(NCCc1ccc(Cl)cc1)C1COc2ccccc2C1 (stereo not drawn)	/	/	11.5%[46 µM]	/	/
CC(=O)N1CCN(C2=NC(=O)C(=C3CCCCC3)S2)CC1	-100.0*	12.6µM*	-16.6%	3.5%	-8.9%
